Screening data deposited in PubChem by several laboratories.
CYP2C9 activ – CYP2C9 (human) activation. activation factor at 5 µM. recombinant CYP2C9, luciferin-H conversion, luminescence; stronger effect = higher value; factor 1 = untreated enzyme, 0 = blocked. P11712. AID 1024. 96,000 compounds, 1.4% hits;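 active = activation factor of 2 or more for CYP2C9 at a 5 µM dose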;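 note: 0 = sulfaphenazole-blocked wells and 1 = vehicle-only wells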
Target sequence (P11712 whole entry, looked up): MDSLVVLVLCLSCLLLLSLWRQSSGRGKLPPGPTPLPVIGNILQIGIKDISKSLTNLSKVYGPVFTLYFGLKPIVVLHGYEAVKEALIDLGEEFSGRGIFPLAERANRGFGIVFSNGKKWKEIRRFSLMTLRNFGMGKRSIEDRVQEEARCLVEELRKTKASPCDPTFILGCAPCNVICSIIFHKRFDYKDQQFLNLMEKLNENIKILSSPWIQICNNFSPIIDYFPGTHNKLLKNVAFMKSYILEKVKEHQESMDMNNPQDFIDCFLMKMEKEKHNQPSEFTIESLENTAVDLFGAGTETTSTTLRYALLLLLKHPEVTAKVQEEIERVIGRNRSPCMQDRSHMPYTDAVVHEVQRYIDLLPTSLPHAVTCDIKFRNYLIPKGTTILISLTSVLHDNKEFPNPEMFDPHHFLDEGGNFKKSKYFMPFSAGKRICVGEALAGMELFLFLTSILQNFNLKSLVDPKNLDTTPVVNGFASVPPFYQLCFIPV
sEH inh – soluble epoxide hydrolase (human) inhibition; P34913; recombinant human sEH enzymatic activity assay; inhibition, % at 2 µM; 91,000 compounds, 0.34% hits; in the data active = inhibition above about 80%
CYP2C19 inh – blocks human cytochrome P450 2C19; inhibition, % at 5 µM; P33261; CYP2C19 Supersomes, luciferin-H EGE luminescence, 30 min; AID 778; 96,000 compounds, 21% hits;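 active = CYP2C19 inhibition above a set limit at 5 µM in the primary screen, cut at about 50% in these data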;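 note: plate controls were negative control wells for no effect and 2.5 mM tranylcypromine positive control for full effect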
CYP2C19 activ – increases human CYP2C19 enzyme activity. activation factor at 5 µM. P33261. recombinant CYP2C19, luciferin-H EGE luminescence; stronger effect = higher value; 0 = fully inhibited enzyme, 1 = untreated enzyme. AID 1025. 96,000 tested, under 10 active;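 active = activation factor of at least 2 at 5 µM in the primary screen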;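 note: 0 = wells with 2.5 mM tranylcypromine and 1 = vehicle-only wells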
CYP2C9 inh – blocks human cytochrome P450 2C9; P11712; CYP2C9 Supersomes, luciferin-H conversion, luminescence; inhibition, % at 5 µM; 96,000 compounds, 20% hits;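 active = blocking of liver enzyme CYP2C9 beyond about 50% at 5 µM, limit read from the data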
sEH activator – activators of human soluble epoxide hydrolase | P34913 | purified human sEH enzymatic activity, activator screen | activation, % at 2 µM | 91,000 compounds, 0.04% hits | AID 717; in the data active = activation above about 37%
* marks the source's active call; other numbers are inactive results. Most compounds without a hit are left out; they make up all but 27% or so of the library.

What do the screens show for `COc1ccc(C(=O)NC2CCN(C(=S)Nc3cccc(C)c3C)CC2)cc1`?
CYP2C9 activ: 1.1; sEH inh: 1; CYP2C19 inh: -8; CYP2C19 activ: 1.1; CYP2C9 inh: -13; sEH activator: -2

Results for c1ccc(Oc2cccc(OCCCCSc3ncccn3)c2)cc1 ?
CYP2C9 activ: 0.5; sEH inh: 4; CYP2C19 inh: 38; CYP2C19 activ: 0.6; CYP2C9 inh: 51*; sEH activator: -2

How did COc1ccc(NC(=O)CC2CCCCC2)cc1OC do in these assays?
CYP2C9 activ: 0.8; sEH inh: 24; CYP2C19 inh: 94*; CYP2C19 activ: 0.1; CYP2C9 inh: 23; sEH activator: -24

What do the screens show for `COc1ccc(OC)c(C2NC(=O)c3sc(=S)n(-c4ccccc4)c3N2)c1` (stereo not given)?
CYP2C9 activ: 0.4; sEH inh: 15; CYP2C19 inh: 57*; CYP2C19 activ: 0.4; CYP2C9 inh: 62*; sEH activator: -12

Results for O=C(NCC1CCCO1)c1onc(CSc2ccc(F)c(F)c2)c1C(=O)O (stereo not given) ?
CYP2C9 activ: 0.8; sEH inh: -5; CYP2C19 inh: 20; CYP2C19 activ: 0.8; CYP2C9 inh: 18; sEH activator: 12

What do the screens show for `Cc1ccccc1NC1=C/C(=N\S(=O)(=O)c2cccs2)c2ccccc2C1=O`?
CYP2C9 activ: 0.2; sEH inh: 2; CYP2C19 inh: 82*; CYP2C19 activ: 0.2; CYP2C9 inh: 84*; sEH activator: 1

Results for O=C(OC(C(=O)NCC1CCCO1)c1ccccc1F)c1ccco1 (stereo not given) ?
CYP2C9 activ: 0.9; sEH inh: -1; CYP2C19 inh: 7; CYP2C19 activ: 0.9; CYP2C9 inh: 6; sEH activator: -2

How did CCOC(=O)C(C)Oc1ccsc1C(=O)OC (stereo not given) do in these assays?
CYP2C9 activ: 0.9; sEH inh: 0; CYP2C19 inh: 2; CYP2C19 activ: 1; CYP2C9 inh: 14; sEH activator: 1

Results for Cn1cc(S(=O)(=O)N2CCN(c3ccccc3)CC2)c(=O)n(C)c1=O ?
CYP2C9 activ: 0.7; sEH inh: -7; CYP2C19 inh: 41; CYP2C19 activ: 0.6; CYP2C9 inh: 27; sEH activator: 5

What do the screens show for `Cc1nn(C)cc1CNC(=O)c1cccc(Cl)c1`?
CYP2C9 activ: 0.5; sEH inh: 13; CYP2C19 inh: 17; CYP2C19 activ: 0.8; CYP2C9 inh: 46; sEH activator: -10

Results for COc1cccc(/C=N/NC(=O)c2ccc(OCc3cccc(Br)c3)cc2)c1 ?
CYP2C9 activ: 0.2; sEH inh: 46; CYP2C19 inh: 50; CYP2C19 activ: 0.5; CYP2C9 inh: 84*; sEH activator: -48

What do the screens show for `CCc1ccc(OCc2nnc(NC(=O)c3cccs3)s2)cc1`?
CYP2C9 activ: 0.7; sEH inh: -7; CYP2C19 inh: -7; CYP2C19 activ: 1.1; CYP2C9 inh: 33; sEH activator: 7

Results for COc1ccc2nc(NC(=O)CN(C)S(=O)(=O)c3cccs3)sc2c1 ?
CYP2C9 activ: 0.4; sEH inh: -18; CYP2C19 inh: 80*; CYP2C19 activ: 0.2; CYP2C9 inh: 62*; sEH activator: 15

What do the screens show for `COC(=O)c1cc(OC)c(OC)cc1NC(=O)CCC1CCCC1`?
CYP2C9 activ: 1; sEH inh: 11; CYP2C19 inh: 11; CYP2C19 activ: 0.9; CYP2C9 inh: -4; sEH activator: -10

How did CCOC(=O)C1=C(C)N(C)C(C)=C(C(=O)OCC)C1c1cccnc1 do in these assays?
CYP2C9 activ: 0.2; sEH inh: 7; CYP2C19 inh: 87*; CYP2C19 activ: 0.1; CYP2C9 inh: 84*; sEH activator: -5

How did COc1c(Br)cc(Br)cc1C(=O)O do in these assays?
CYP2C9 activ: 0.9; sEH inh: -19; CYP2C19 inh: -17; CYP2C19 activ: 1.2; CYP2C9 inh: 6; sEH activator: 15

Results for COC(=O)c1sccc1NC(=O)c1cc(-c2ccc(C)cc2C)nc2ccccc12 ?
CYP2C9 activ: 0.4; sEH inh: -6; CYP2C19 inh: 12; CYP2C19 activ: 0.9; CYP2C9 inh: 59*; sEH activator: 9

How did O=S(=O)(Nc1cccnc1Cl)c1ccc2c(c1)OCCO2 do in these assays?
CYP2C9 activ: 0.8; CYP2C19 inh: 22; CYP2C19 activ: 0.8; CYP2C9 inh: 20

What do the screens show for `N#Cc1c(-c2ccccc2)ccn(Cc2cccc(Cl)c2)c1=O`?
CYP2C9 activ: 0.5; sEH inh: 10; CYP2C19 inh: 77*; CYP2C19 activ: 0.2; CYP2C9 inh: 51*; sEH activator: -8

How did C=CCN(C(C)=O)C1CC(=O)N(c2ccc(OCCC)cc2)C1=O (stereo not given) do in these assays?
CYP2C9 activ: 1; sEH inh: 1; CYP2C19 inh: -4; CYP2C19 activ: 1; CYP2C9 inh: 3; sEH activator: -2

How did CCS(=O)(=O)N1CCN(c2ccc([N+](=O)[O-])c(NC(C)c3ccccc3)c2)CC1 (stereo not given) do in these assays?
CYP2C9 activ: 0.3; sEH inh: 2; CYP2C19 inh: 51*; CYP2C19 activ: 0.5; CYP2C9 inh: 66*; sEH activator: 2

How did O=C(CCCC(=O)N(CC(=O)NC1CCCCC1)Cc1ccc2c(c1)OCO2)Nc1ccccn1 do in these assays?
CYP2C9 activ: 0.4; sEH inh: -12; CYP2C19 inh: 65*; CYP2C19 activ: 0.4; CYP2C9 inh: 64*; sEH activator: 16

What do the screens show for `COc1ccccc1-c1nnc2sc(-c3cnccn3)nn12`?
CYP2C9 activ: 0.8; sEH inh: 13; CYP2C19 inh: 75*; CYP2C19 activ: 0.3; CYP2C9 inh: 23; sEH activator: -10

What do the screens show for `Cc1onc(-c2ccccc2Cl)c1C(=O)OCn1nnc2ccccc2c1=O`?
CYP2C9 activ: 1; sEH inh: 12; CYP2C19 inh: 33; CYP2C19 activ: 0.7; CYP2C9 inh: 4; sEH activator: -9

How did COc1ccc(Cc2nc(C(=O)Nc3ccc(Cl)cc3)cs2)cc1 do in these assays?
CYP2C9 activ: 0.1; sEH inh: 20; CYP2C19 inh: 83*; CYP2C19 activ: 0.2; CYP2C9 inh: 90*; sEH activator: -20

Results for CCOC(=O)Cn1c(=N)n(Cc2ccccc2F)c2ccccc21 ?
CYP2C9 activ: 0.8; sEH inh: 7; CYP2C19 inh: 19; CYP2C19 activ: 0.8; CYP2C9 inh: 19; sEH activator: -7

What do the screens show for `Cc1ccc(Nc2nc(Cl)nc(N(C)C#N)n2)cc1`?
CYP2C9 activ: 0.6; sEH inh: 7; CYP2C19 inh: 12; CYP2C19 activ: 0.9; CYP2C9 inh: 38; sEH activator: -4

Results for O=C1NCCCC1C(=O)N1CCN(C(c2ccccc2)c2ccccc2)CC1 (stereo not given) ?
CYP2C9 activ: 1; CYP2C19 inh: -5; CYP2C19 activ: 1; CYP2C9 inh: 2

How did CCOc1ccccc1NC(=O)CSc1nccn1-c1ccccc1 do in these assays?
CYP2C9 activ: 2.4*; CYP2C19 inh: 67*; CYP2C19 activ: 0.3; CYP2C9 inh: -145

How did COc1ccc(NC(=O)C2CCCO2)cc1OC (stereo not given) do in these assays?
CYP2C9 activ: 0.9; sEH inh: 7; CYP2C19 inh: -7; CYP2C19 activ: 1.1; CYP2C9 inh: 8; sEH activator: -4

What do the screens show for `CC(C)C(c1nnnn1C1CCCC1)N1CCc2ccccc21` (stereo not given)?
CYP2C9 activ: 0.4; sEH inh: 5; CYP2C19 inh: 30; CYP2C19 activ: 0.7; CYP2C9 inh: 57*; sEH activator: -4

What do the screens show for `CCOc1cc(CNCc2ccccn2)ccc1OCC(=O)NC1CCCCC1`?
CYP2C9 activ: 0.7; sEH inh: -4; CYP2C19 inh: 48; CYP2C19 activ: 0.5; CYP2C9 inh: 25; sEH activator: 6

What do the screens show for `O=S(=O)(Nc1ccccn1)c1ccc(C2CCCCC2)cc1`?
CYP2C9 activ: 0.6; sEH inh: -3; CYP2C19 inh: 23; CYP2C19 activ: 0.8; CYP2C9 inh: 40; sEH activator: 1
